Results: the supplement of paper PMC8387472

Columns and labels:
Conditions in all cases: mESC; 2uM; 72 h treatment, harvest day 5
Rifapentine = compound: CO[C@H]1/C=C/O[C@@]2(C)Oc3c(C)c(O)c4c(O)c(c(/C=N/N5CCN(C6CCCC6)CC5)c(O)c4c3C2=O)NC(=O)/C(C)=C\C=C\[C@H](C)[C@H](O)[C@@H](C)[C@@H](O)[C@@H](C)[C@H](OC(C)=O)[C@@H]1C [Rifapentine]; experiment: fraction of microhomology deletions among edited reads; higher = more MH deletions
[1] = compound: COc1ccccc1-c1cc(Nc2cccc(CS(N)(=O)=O)c2)ncn1; experiment: as above
[2] = compound: C[C@@H]1CN(CC(=O)Nc2ccc3c(c2)Cc2cccc(-c4cc(=O)cc(N5CCOCC5)o4)c2S3)C[C@H](C)O1; experiment: as above
[3] = compound: Cc1cc(C)nc(SCC(=O)Nc2ncc(Cc3cccc4ccccc34)s2)n1; experiment: as above
[4] = compound: Cc1cccc(CC(=O)N2CCc3c2ccc(-c2cn(C)c4ncnc(N)c24)c3F)n1; experiment: as above
[5] = compound: NC(=O)c1ccc2nc(-c3ccc(Oc4ccc(Cl)cc4)cc3)[nH]c2c1 [Chk 2 inhibitor II (BML-277)]; experiment: as above
Tucidinostat (Chidamide) = compound: Nc1cc(F)ccc1NC(=O)c1ccc(CNC(=O)/C=C/c2cccnc2)cc1 [Tucidinostat (Chidamide)]; experiment: as above
Pemetrexed = compound: Nc1nc2[nH]cc(CCc3ccc(C(=O)N[C@@H](CCC(=O)O)C(=O)O)cc3)c2c(=O)[nH]1 [Pemetrexed]; experiment: as above
[6] = compound: Nc1ncnc2c1c(-c1cnc3[nH]ccc3c1)nn2C1CCCC1; experiment: as above
[7] = compound: O=C(c1cccc(Cl)c1F)N1CCN(Cc2cccc(Nc3nccs3)n2)CC1; experiment: as above
Kenpaullone = compound: O=C1Cc2c([nH]c3ccc(Br)cc23)-c2ccccc2N1 [Kenpaullone]; experiment: as above
Genistein = compound: O=c1c(-c2ccc(O)cc2)coc2cc(O)cc(O)c12 [Genistein]; experiment: as above
[8] = compound: O=c1cc(N2CCOCC2)oc2c(-c3ccc4c(c3)OCCO4)csc12; experiment: as above
Mercaptopurine (6-MP) = compound: S=c1[nH]cnc2nc[nH]c12 [Mercaptopurine (6-MP)]; experiment: as above
[9] = compound: S=c1nc[nH]c2nc[nH]c12 [6-Mercaptopurine (6-MP) Monohydrate]; experiment: as above
[10] = compound: CC(=O)O/N=C1\C(=O)N(Cc2cc(Cl)ccc2Cl)c2ccc(Cl)cc21; experiment: fraction of 1-bp insertions among edited reads; higher = more 1-bp insertion outcomes
[11] = compound: CC(C)(C#N)c1ccc(N2C(=O)OCc3cnc4ccc(-c5cnc6ccccc6c5)cc4c32)cc1; experiment: as above
[12] = compound: CCCCOc1c(C(=O)c2c(F)cc(C)cc2F)c[nH]c2nncc1-2; experiment: as above
[13] = compound: CCN1CCN(CC(=O)Nc2ccc(-c3cccc4c(=O)cc(N5CCOCC5)oc34)c3sc4ccccc4c23)CC1; experiment: as above
[14] = compound: CCc1c2c(nc3ccc(OC(=O)N4CCC(N5CCCCC5)CC4)cc13)-c1cc3c(c(=O)n1C2)COC(=O)[C@]3(O)CC [Irinotecan HCl Trihydrate]; experiment: as above

Target | fraction of microhomology deletions among edited reads (Rifapentine) | fraction of microhomology deletions among edited reads [1] | fraction of microhomology deletions among edited reads [2] | fraction of microhomology deletions among edited reads [3] | fraction of microhomology deletions among edited reads [4] | fraction of microhomology deletions among edited reads [5] | fraction of microhomology deletions among edited reads (Tucidinostat (Chidamide)) | fraction of microhomology deletions among edited reads (Pemetrexed) | fraction of microhomology deletions among edited reads [6] | fraction of microhomology deletions among edited reads [7] | fraction of microhomology deletions among edited reads (Kenpaullone) | fraction of microhomology deletions among edited reads (Genistein) | fraction of microhomology deletions among edited reads [8] | fraction of microhomology deletions among edited reads (Mercaptopurine (6-MP)) | fraction of microhomology deletions among edited reads [9] | fraction of 1-bp insertions among edited reads [10] | fraction of 1-bp insertions among edited reads [11] | fraction of 1-bp insertions among edited reads [12] | fraction of 1-bp insertions among edited reads [13] | fraction of 1-bp insertions among edited reads [14]
17.0 (DMSO control at this site: 1-bp insertion 0.112, MH deletion 0.348, edited 0.058) CCATAGCGCGATAAATATGACGGCTCATCCTGTATGACGGCTCATCCTGTATCAACTGTCC | 0.43 | 0.378 | 0.243 | 0.444 | 0.409 | 0.35 | 0.38 | 0.474 | 0.39 | 0.409 | 0.377 | 0.409 | 0.342 | 0.422 | 0.393 | 0.12 | 0.143 | 0.145 | 0.0756 | 0.161
8.0 GCATGCGTGTTTTGGGACAATGTAGTATACATTTGGGAGGCTCTCAGCTTTTCCCAATAAA | – | – | – | 0.0765 | – | – | 0.0826 | 0.127 | 0.0866 | – | 0.0098 | – | – | – | 0.00885 | 0.443 | 0.455 | 0.303 | – | –
16.0 (DMSO control at this site: 1-bp insertion 0.172, MH deletion 0.29, edited 0.05) CGGACTGCACACATGGGTAGGATCGTGCACGCGAGGTAGGATCGTGCACGCGAAGTTATTC | 0.319 | 0.282 | 0.12 | 0.275 | 0.281 | 0.254 | 0.302 | 0.279 | 0.198 | 0.256 | 0.327 | 0.305 | 0.257 | 0.314 | 0.294 | 0.169 | 0.15 | 0.138 | 0.0987 | 0.184
26.0 (DMSO control at this site: 1-bp insertion 0.518, MH deletion 0.262, edited 0.026) AGGGCGCGCCCCACGCACTCTGCGGCAAGTCCCTCTGCGGCAAGTCCTCGGCCCGGAAGAC | 0.272 | 0.295 | 0.115 | 0.281 | 0.301 | 0.302 | 0.278 | 0.44 | 0.201 | 0.275 | 0.244 | 0.296 | 0.338 | 0.311 | 0.297 | 0.507 | 0.45 | 0.513 | 0.131 | 0.466
35.0 (DMSO control at this site: 1-bp insertion 0.01, MH deletion 0.72, edited 0.098) CCACTTTTAGAGAGGGTGAAAATCATCAGTTATCATCAGGGCAACAAATTGCTTTCTCCTA | 0.776 | 0.724 | 0.562 | 0.732 | 0.695 | 0.722 | 0.687 | 0.794 | 0.699 | 0.679 | 0.683 | 0.77 | 0.809 | 0.684 | 0.657 | 0.0261 | 0.0309 | 0.00887 | 0.0214 | 0.0184
23.0 AGAACAAAGCGCTCATATAACGATATGGGGGGTTATGGGGGGTTGAATTGCTTCAGCACGA | – | – | – | – | – | – | – | – | – | 0.856 | – | – | – | – | – | – | – | – | – | –
3.0 (DMSO control at this site: 1-bp insertion 0.109, MH deletion 0.149, edited 0.09) TGCTAGCGCCCCCACAAAGCGGACCAGCCAGCACTATAGGGAATAAGGCCAACTTGCACCC | 0.188 | 0.178 | 0.0553 | 0.188 | 0.186 | 0.237 | 0.204 | 0.171 | 0.166 | 0.193 | 0.194 | 0.196 | 0.162 | 0.168 | 0.254 | 0.126 | 0.122 | 0.16 | 0.0557 | 0.111
2.0 (DMSO control at this site: 1-bp insertion 0.364, MH deletion 0.356, edited 0.125) GGTGCCCCCGAGACCTACGCGAACCGAAATCGATGTCCGGTGCGCAAGCAGGGCTGGCGTC | 0.417 | 0.327 | 0.123 | 0.378 | 0.3 | 0.397 | 0.303 | 0.408 | 0.262 | 0.256 | 0.29 | 0.4 | 0.419 | 0.33 | 0.321 | 0.325 | 0.381 | 0.379 | 0.106 | 0.355
41.0 (DMSO control at this site: 1-bp insertion 0.022, MH deletion 0.754, edited 0.115) AAAGAGACAGCAGGTATGAATCCATCTTCCTGACCCTTGGGACCAGCCGGGGCAGTGAAGC | 0.699 | 0.733 | 0.67 | 0.703 | 0.715 | 0.742 | 0.709 | 0.678 | 0.722 | 0.694 | 0.672 | 0.753 | 0.762 | 0.701 | 0.674 | 0.0367 | 0.0302 | 0.0252 | 0.0166 | 0.0367
44.0 (DMSO control at this site: 1-bp insertion 0.181, MH deletion 0.512, edited 0.123) ACACATACCTTCTTCGAGGCAGCCAGCATGATGAGACAGGTCTCCCACAAACACATCGTGT | 0.531 | 0.451 | 0.295 | 0.506 | 0.384 | 0.539 | 0.491 | 0.583 | 0.479 | 0.486 | 0.473 | 0.525 | 0.537 | 0.499 | 0.523 | 0.159 | 0.185 | 0.221 | 0.0636 | 0.21
